The supplement of paper PMC6555819

Key:
Test in all cases: PBM binding z-score (relative to random genomic background probes); higher = stronger binding; sequences stand for … in GC…GCGATTGACAGCGTAGAATGAAGG
[1] = test system: PPARg:RXRa DBDmut IVT, anti-RXR (DBD mutation: RXRa K156A/R161A, NR concentration 270 nM, RXRa partner concentration 90 nM)
In short: (§1)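 Each nuclear receptor dimer, without ligand, was incubated for 1 h on custom Agilent 4×180K protein-binding microarrays. Binding was detected with antibodies against each partner (one per run), and scanned fluorescence was regression-normalized. The binding z-scores are referenced to random human genomic background probes.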

[2] = test system: PPARg:RXRa IVT, anti-PPARg (NR concentration 270 nM, RXRa partner concentration 90 nM)
In short: as §1

[3] = test system: PPARg DBDmut:RXRa IVT, anti-PPARg (DBD mutation: PPARg1 K132A/R137A, NR concentration 270 nM, RXRa partner concentration 90 nM)
In short: as §1

[4] = test system: PPARg DBDmut IVT, anti-PPARg (DBD mutation: PPARg1 K132A/R137A, NR concentration 270 nM)
In short: as §1

[5] = test system: PPARg homodimer (NR concentration 180 nM)
In short: as §1

[6] = test system: PXR:RXRa (NR concentration 270 nM, RXRa partner concentration 90 nM)
In short: as §1

[7] = test system: PXR homodimer (NR concentration 270 nM)
In short: as §1

[8] = test system: RARa:RXR (NR concentration 270 nM, RXRa partner concentration 90 nM)
In short: as §1

[9] = test system: RARa homodimer (NR concentration 270 nM)
In short: as §1

[10] = test system: RARb:RXRa (NR concentration 270 nM, RXRa partner concentration 90 nM)
In short: as §1

[11] = test system: RARb homodimer (NR concentration 270 nM)
In short: as §1

[12] = test system: RARg:RXRa (NR concentration 270 nM, RXRa partner concentration 90 nM)
In short: as §1

[13] = test system: RARg homodimer (NR concentration 270 nM)
In short: as §1

[14] = test system: RXRa DBDmut IVT, anti-RXR (DBD mutation: RXRa K156A/R161A, NR concentration 90 nM)
In short: as §1

[15] = test system: RXRa homodimer (NR concentration 180 nM)
In short: as §1

[16] = test system: THRa:RXRa (NR concentration 90 nM, RXRa partner concentration 90 nM)
In short: as §1

[17] = test system: THRa homodimer (NR concentration 90 nM)
In short: as §1

[18] = test system: VDR homodimer (NR concentration 270 nM)
In short: as §1

| Sequence | PBM binding z-score [1] | PBM binding z-score [2] | PBM binding z-score [3] | PBM binding z-score [4] | PBM binding z-score [5] | PBM binding z-score [6] | PBM binding z-score [7] | PBM binding z-score [8] | PBM binding z-score [9] | PBM binding z-score [10] | PBM binding z-score [11] | PBM binding z-score [12] | PBM binding z-score [13] | PBM binding z-score [14] | PBM binding z-score [15] | PBM binding z-score [16] | PBM binding z-score [17] | PBM binding z-score [18] |
| --- | --- | --- | --- | --- | --- | --- | --- | --- | --- | --- | --- | --- | --- | --- | --- | --- | --- | --- |
| TCTGCTAGTTCAACGATGGTCAGCTAATCTGCTA | 0.463 | -0.112 | -0.479 | -0.339 | -1.27 | 0.51 | -0.0476 | 0.475 | -1.49 | 1.55 | 0.82 | 0.768 | 1.03 | 1.32 | 0.188 | 0.928 | -1.34 | 0.129 |
| CCGACTGGGGCATAAGGTTACCAAAAGCCAGCCC | 2.7 | 3.25 | -0.301 | -0.942 | 0.779 | 0.576 | -0.64 | 1.73 | 0.0494 | 1.81 | 1.97 | 1.72 | 0.905 | -0.369 | 1.3 | 2.24 | 1.14 | 0.0369 |
| GCATATAGGTACTACAAGGTGAAAGTCCGATTGT | 1.67 | 1.24 | 0.887 | 0.583 | 0.651 | 0.2 | -0.351 | 1.36 | -0.147 | 0.285 | 0.507 | 0.382 | 0.475 | 0.291 | 0.615 | 3.49 | 0.882 | 0.179 |
| GCATATGGGTAATACAAGGTGAAAGTCCGATTGT | 3.34 | 2.47 | 0.702 | 0.516 | 0.3 | 0.344 | 0.0703 | 1.08 | 0.617 | 0.416 | 0.725 | 0.405 | 0.402 | 0.208 | 0.486 | 3.98 | 0.841 | 0.115 |
| TTACCAACGTGAGCTGAGGTCGTTGATCCAACTC | -0.844 | -0.235 | -0.101 | -0.365 | -0.384 | 1.52 | 0.291 | 0.951 | -0.767 | 0.217 | 0.839 | 0.0093 | -0.366 | 0.168 | 0.547 | 2.48 | 1.5 | 2.12 |
| CCTGGGAGGACAACAGGAGGTCAGAGCTGCCAGA | -0.657 | 0.776 | -0.434 | -1.21 | 1.8 | 2.12 | 0.631 | 2.3 | 1.11 | 2.95 | 3.72 | 3.71 | 3.6 | -0.219 | 2.29 | 3.05 | 1.32 | 1.37 |
| TAACCTAGGTCATGGGCCAGTATACCACGCGAAC | 4.06 | 5.09 | 1.44 | 0.97 | 2.68 | 2.19 | 0.195 | 3.44 | 1.11 | 4.08 | 3.63 | 5.07 | 5.12 | 1.07 | 4.02 | 3.3 | 1.87 | 1.35 |
| ACAGACAGCTGATGAAGGTAACTCAGGCTATCAT | -0.796 | -0.158 | 0.246 | 0.14 | 0.00151 | -0.216 | -0.158 | 0.0124 | 0.287 | -0.232 | -0.303 | 0.146 | 0.225 | -0.306 | 0.083 | 0.595 | -0.25 | 0.0545 |
| GCTGCTAGGTCAGGTTGGTCAGCCAACGGGTACG | 2.43 | 2.2 | -1.3 | -1.25 | 0.608 | 0.00259 | -0.305 | 0.503 | -0.0936 | 3.2 | 2.66 | 2.78 | 3.65 | 0.121 | 0.819 | 1.61 | 0.269 | 0.768 |
| GCTCGGAGGACAAGGTAAGAGCTTTGTCCGTAGA | -0.716 | -0.298 | -1.26 | -1.29 | -1.16 | -0.574 | -1.14 | -0.493 | -1.14 | 0.88 | -0.035 | -0.119 | 0.491 | -0.345 | -0.527 | 0.97 | -0.444 | -0.59 |
| TGATTGAGGTTAAAGATCAGGGAACGTGGCGTCG | 1.62 | 3.15 | 1.39 | 1.52 | 0.865 | 1.96 | 0.148 | 2.95 | 0.729 | 2.24 | 1.01 | 2.5 | 1.35 | 0.759 | 3.67 | 2.57 | 0.317 | 0.679 |
| ATGGAAAGGTCGAAGGTGAGTATACCCACCCGAA | -0.138 | 2.06 | 1.21 | 0.517 | 1.61 | 2.99 | 0.649 | 4.14 | 0.905 | 3.78 | 2.68 | 4.21 | 3.87 | 0.318 | 4.97 | 2.3 | 0.00488 | 0.714 |
| CAAACTAGGTCATAGGTCAAAGTCGAGCCAACCA | 8.12 | 8.93 | 3.18 | 1.68 | 3.4 | 5.05 | 0.241 | 7.38 | 0.929 | 4.76 | 4.27 | 6.56 | 5.38 | 2.31 | 7.49 | 4.11 | 1.44 | 1.92 |
| TCAGACAGGTCAAGGTAACTCAGGTACGCAGTCG | 2.85 | 2.73 | 0.0851 | 0.283 | 1.88 | 2.46 | 0.321 | 3.37 | 0.676 | 4.31 | 3.61 | 4.57 | 4.8 | 2.07 | 4.44 | 3.33 | 1.49 | 0.989 |
| TATACAGGGTCGAAGGCCAGAGTACGAATGTCGA | -0.348 | 1.5 | 1.05 | 0.465 | 0.74 | 1.01 | -0.0237 | 1.61 | -0.116 | 1.75 | 1.26 | 1.87 | 1.72 | 0.491 | 2.32 | 1.16 | -0.382 | 1.23 |
